Bfl-1 A1 inh: inhibitors of the anti-apoptotic protein A1, read as caspase activation | AID 2462 | caspase activation, % (test concentration not listed) | MEF A1-2A-BIM cells, Caspase-Glo 3/7 luminescence, 3 h; percent of clofoctol response, vehicle zero | 330,000 tested, 0.066% active;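 active = over half of replicate activation scores above 10%, or exactly half above 10 with the replicate mean above 10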
Mdm2-MdmX inh: disrupts the human Mdm2-MdmX interaction; O15151+Q00987; SaOS-2 split-luciferase Mdm2/MdmX complementation, luminescence; inhibition, % at 8 µM; 330,000 tested, 3% active; AID 485346;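 active = inhibition of at least 50% at 8 µM in the primary screen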
Target sequence (O15151 whole entry, looked up): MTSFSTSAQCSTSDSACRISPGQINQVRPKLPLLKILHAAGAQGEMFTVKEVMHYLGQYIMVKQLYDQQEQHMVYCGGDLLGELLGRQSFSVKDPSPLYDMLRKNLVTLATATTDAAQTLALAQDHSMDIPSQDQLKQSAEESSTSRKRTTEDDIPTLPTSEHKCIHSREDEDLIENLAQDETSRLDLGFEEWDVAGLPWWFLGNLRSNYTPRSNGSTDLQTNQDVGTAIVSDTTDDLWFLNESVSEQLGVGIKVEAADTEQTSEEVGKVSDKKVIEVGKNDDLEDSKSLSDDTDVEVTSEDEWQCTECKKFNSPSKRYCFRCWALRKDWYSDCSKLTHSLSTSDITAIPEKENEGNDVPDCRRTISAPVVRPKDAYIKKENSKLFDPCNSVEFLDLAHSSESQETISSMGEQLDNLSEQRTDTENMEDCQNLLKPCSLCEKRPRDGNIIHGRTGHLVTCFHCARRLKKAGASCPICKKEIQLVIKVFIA
Target sequence (Q00987 whole entry, looked up): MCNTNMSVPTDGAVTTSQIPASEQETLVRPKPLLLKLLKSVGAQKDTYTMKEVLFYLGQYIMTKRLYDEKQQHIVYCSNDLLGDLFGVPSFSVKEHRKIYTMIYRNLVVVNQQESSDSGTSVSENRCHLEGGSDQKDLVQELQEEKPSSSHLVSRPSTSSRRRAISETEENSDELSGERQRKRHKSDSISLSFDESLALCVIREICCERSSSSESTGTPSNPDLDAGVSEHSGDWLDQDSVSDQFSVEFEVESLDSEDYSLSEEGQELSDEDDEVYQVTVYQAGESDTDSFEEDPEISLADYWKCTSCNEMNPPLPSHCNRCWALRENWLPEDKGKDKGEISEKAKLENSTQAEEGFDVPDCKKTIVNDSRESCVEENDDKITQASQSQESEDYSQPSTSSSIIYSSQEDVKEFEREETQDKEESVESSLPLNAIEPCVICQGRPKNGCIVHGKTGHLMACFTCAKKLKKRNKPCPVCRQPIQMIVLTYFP
Beta apoptosis: beta cell apoptosis inhibition; INS-1E cytokine-induced death, ATP luminescence, 48 h; percent of positive-control rescue, neutral wells zero; 300,000 tested, 0.8% active; protection from apoptosis, % (test concentration not listed);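 active = Every replicate reaches about 75%, or at least half do and their mean reaches it too, limit read from the data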;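 also: higher means more ATP so stronger rescue from cytokine killing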
aSyn 5UTR inh: 5' untranslated region of α-synuclein, MLPCN primary screen. alpha-synuclein 5'UTR reporter, inhibitor activity. inhibition, % (tested at 7.5 µM). 300,000 tested, 0.82% active. AID 1813; in the data active = inhibition above about 60%;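 also: H4 neuroglioblastoma cells stably carrying SNCA 5'UTR luciferase fusion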
CSC inhib: blocks cancer stem cells. 300,000 tested, 1.1% active. inhibition, % at 7.5 µM. cancer stem cell-like cells viability, luminescence; in the data active = inhibition above about 75%; tested in HMLE shEcad cells
Mdm2-MdmX conf: confirmation of human Mdm2/MdmX interaction inhibitors; shares compounds with Mdm2-MdmX inh; Mdm2-MdmX binding, luminescent assay; inhibition, % at 8 µM; 10,000 tested, 55% active; AID 489028; in the data active = inhibition above about 40%
FLuc counter: full-length luciferase inhibition in Mdm2/MdmX counter-screen; shares compounds with Mdm2-MdmX inh; 6,200 tested, 77% active; AID 504607; SaOS-2 full-length luciferase counterscreen, luminescence; inhibition, % at 8 µM;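 active = mean inhibition at 8 µM reaching about 37%, which flags the compound as non-specific, limit read from the data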;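 also: p53-null SaOS-2 cells with luciferase driven by a doxycycline-inducible promoter; compound on cells about two nights before reading with doxycycline added after day one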
Numbers stand for hits. This is a sample that favours compounds with a hit; in the whole collection about 4.1% have one here.

CCN(CC)c1nc(Nc2ccccc2)nc(Oc2ccc(=O)[nH]n2)n1 was read as Bfl-1 A1 inh inactive, Mdm2-MdmX inh inactive, Beta apoptosis inactive, aSyn 5UTR inh inactive and CSC inhib inactive.
Screening O=[N+]([O-])c1ccc(N=NN(CCO)CCO)cc1 returned Bfl-1 A1 inh inactive, Mdm2-MdmX inh inactive, Beta apoptosis inactive, aSyn 5UTR inh inactive and CSC inhib inactive.
`O=C(CCCN1C(=O)/C(=C\c2ccccc2)SC1=S)Nc1ccc(O)cc1` gave Bfl-1 A1 inh inactive, Mdm2-MdmX inh 99, Beta apoptosis inactive, aSyn 5UTR inh inactive, CSC inhib inactive, Mdm2-MdmX conf 100 and FLuc counter inactive.
`CSc1cccc(NC(=O)CN2C(=O)c3ccccc3S2(=O)=O)c1` gave Bfl-1 A1 inh inactive, Mdm2-MdmX inh 53, Beta apoptosis inactive, aSyn 5UTR inh inactive, CSC inhib inactive, Mdm2-MdmX conf 44 and FLuc counter 77.
For CCc1ccc(N(CC(=O)Nc2nc3ccc(C)cc3s2)S(=O)(=O)c2c(C)noc2C)cc1 the results were Bfl-1 A1 inh inactive, Mdm2-MdmX inh 60.3, aSyn 5UTR inh inactive, CSC inhib 106.4 and Mdm2-MdmX conf inactive.
Screening CN(C(=O)CSc1cc(C(=O)c2nccn2C)c2ccccc2n1)c1ccccc1 returned Bfl-1 A1 inh inactive, Mdm2-MdmX inh 53, Beta apoptosis 106, aSyn 5UTR inh inactive, Mdm2-MdmX conf 63 and FLuc counter 81.
Screening Cc1ccc(-c2cc(C(F)F)n3ncc(C(=O)N4CCCc5ccccc54)c3n2)cc1 returned Bfl-1 A1 inh inactive, Mdm2-MdmX inh inactive, Beta apoptosis inactive, aSyn 5UTR inh inactive and CSC inhib inactive.
Cc1cc(C)c(NC(=O)c2cccc3c2C(=O)N(C2CCCCC2)C3)c(C)c1 was read as Bfl-1 A1 inh inactive, Mdm2-MdmX inh 63, Beta apoptosis inactive, aSyn 5UTR inh inactive, CSC inhib inactive and Mdm2-MdmX conf inactive.
Screening O=C(CCNC(=O)c1ccc(Br)cc1)NCCCN1CCCC1=O returned Bfl-1 A1 inh inactive, Mdm2-MdmX inh inactive and Beta apoptosis inactive.
For CCCc1c(NC(=O)Nc2ccc(Cl)cc2Cl)cnn1-c1ccccc1 the results were Bfl-1 A1 inh inactive, Mdm2-MdmX inh 85.8, aSyn 5UTR inh inactive, CSC inhib inactive, Mdm2-MdmX conf 74.7 and FLuc counter 42.6.
O=C(NCc1ccccc1)C1CCN(S(=O)(=O)c2cc([N+](=O)[O-])ccc2Cl)CC1 was read as Bfl-1 A1 inh inactive, Mdm2-MdmX inh inactive, Beta apoptosis inactive, aSyn 5UTR inh inactive and CSC inhib inactive.
For COc1cccc2sc(Nc3nc(-c4ccncc4)cs3)nc12 the results were Bfl-1 A1 inh inactive, Mdm2-MdmX inh 61.0, Beta apoptosis inactive, aSyn 5UTR inh 105.0, CSC inhib inactive, Mdm2-MdmX conf 45.9 and FLuc counter 51.0.
Screening O=S1(=O)Nc2c(ccc3cccnc23)-c2ccccc21 returned Bfl-1 A1 inh inactive, Mdm2-MdmX inh 100, Beta apoptosis inactive, aSyn 5UTR inh inactive, CSC inhib 96, Mdm2-MdmX conf 97 and FLuc counter 54.
CC[C@]12c3[nH]c4ccc(Cl)cc4c3CCN1C(=O)[C@@H](CC(=O)NCc1cccc(C(F)(F)F)c1)C[C@@H]2C(=O)N1CCN(C(=O)c2ccco2)CC1 was read as Mdm2-MdmX inh 58 and Mdm2-MdmX conf inactive.
Cc1[nH]c2ccccc2c1/C=N/NC(=O)C1CC1(c1ccccc1)c1ccccc1 (centres undefined) was read as Bfl-1 A1 inh inactive, Mdm2-MdmX inh 65.5, Beta apoptosis inactive, aSyn 5UTR inh inactive, CSC inhib 115.7, Mdm2-MdmX conf 47.7 and FLuc counter 89.2.
Screening O=C(COc1ccccc1Cc1ccccc1)Nc1cccnc1 returned Bfl-1 A1 inh inactive, Mdm2-MdmX inh inactive, Beta apoptosis inactive and CSC inhib inactive.
For COc1cc(C(=O)OCC(=O)Nc2ccc(C)cc2)cc(OC)c1OC the results were Bfl-1 A1 inh inactive, Mdm2-MdmX inh inactive, Beta apoptosis inactive, aSyn 5UTR inh inactive and CSC inhib inactive.
For CCOc1ccccc1CNC(=O)c1cc2oc3ccccc3c2n1C the results were Bfl-1 A1 inh inactive, Mdm2-MdmX inh 83.7, Beta apoptosis inactive, aSyn 5UTR inh inconclusive, CSC inhib inactive, Mdm2-MdmX conf 86.8 and FLuc counter inactive.
Screening COc1ccc(OC)c(/C=C/c2ccc3cccc(O)c3n2)c1 returned Bfl-1 A1 inh inactive, Mdm2-MdmX inh 93.1, Beta apoptosis inactive, aSyn 5UTR inh inactive, CSC inhib inactive and Mdm2-MdmX conf inactive.
`CC(C)N1CC(COc2ccc(Cl)cc2Cl)OC1=O` (centres undefined) gave Bfl-1 A1 inh inactive, Mdm2-MdmX inh inactive, Beta apoptosis inactive, aSyn 5UTR inh inactive and CSC inhib inactive.
For O=C(CCc1ccccc1)NNC(=O)Nc1ccc(Cl)cc1 the results were Bfl-1 A1 inh inactive, Mdm2-MdmX inh inactive and aSyn 5UTR inh inactive.
NC(=S)N/N=C/c1ccccc1OCc1cccc(Cl)c1 was read as Bfl-1 A1 inh inactive, Mdm2-MdmX inh 52, Beta apoptosis inactive, aSyn 5UTR inh inactive, CSC inhib inactive and Mdm2-MdmX conf inactive.
COc1ccc2cc3c(N)nn(C(=O)c4ccc(F)cc4)c3nc2c1 was read as Bfl-1 A1 inh inactive, Mdm2-MdmX inh 82, Beta apoptosis inactive, aSyn 5UTR inh inactive, CSC inhib inactive, Mdm2-MdmX conf 89 and FLuc counter 47.
O=C(c1cc(-c2ccc(Cl)cc2)on1)N1CCOCC1 was read as Bfl-1 A1 inh inactive, Mdm2-MdmX inh inactive, Beta apoptosis inactive, aSyn 5UTR inh inactive and CSC inhib inactive.
For Cc1cc(C)c(O)c(NC(=S)NC(=O)Cc2ccccc2)c1 the results were Bfl-1 A1 inh inactive, Mdm2-MdmX inh inactive, Beta apoptosis inactive, aSyn 5UTR inh inactive and CSC inhib inactive.
Screening CC12CC(c3ccccc3O1)N(C(=O)c1ccco1)C(=O)N2c1ccccc1 (centres undefined) returned Bfl-1 A1 inh inactive, Mdm2-MdmX inh inactive, Beta apoptosis inactive, aSyn 5UTR inh inactive and CSC inhib inactive.
For O=C(CNc1ccc(F)cc1)N/N=C/c1c(O)ccc2ccccc12 the results were Bfl-1 A1 inh inactive, Mdm2-MdmX inh 72, Beta apoptosis 81, aSyn 5UTR inh inactive, CSC inhib inactive, Mdm2-MdmX conf 77 and FLuc counter inactive.
For CCCCCCC[C@@H](C/C=C/CCC(=O)N(C)C/C(=C/Cl)C/C(=C\C(=O)N1CC(OC)=CC1=O)OC)OC the results were Bfl-1 A1 inh inactive, Mdm2-MdmX inh 60, Beta apoptosis inactive, CSC inhib 140 and Mdm2-MdmX conf inactive.
O=C(CN1CCCc2ccccc21)N/N=C/c1c(O)ccc2ccccc12 was read as Bfl-1 A1 inh inactive, Mdm2-MdmX inh 81, Beta apoptosis inactive, aSyn 5UTR inh inactive, CSC inhib inconclusive, Mdm2-MdmX conf 91 and FLuc counter inactive.
